This note sets out measurements from PubChem BioAssay (NCATS).

Structures are written as SMILES. Values without a mark were called inactive. Records with an inconclusive call do not appear. Activity calls are given as the source filed them. Unless noted, calls come from the whole dose curve; as a rule, active = well fitted curve in either direction with a large enough effect (not every such curve was filed as active); inconclusive = small, poorly fitted or top-dose-only effect, or another doubt; inactive = flat fitted curve, though single readings scatter. A value given as a limit tells only on which side of the number the result lay.

In assay [1] the target is Lysosomal acid glucosylceramidase (Homo sapiens) (UniProt P04062). Kind of assay: Glucocerebrosidase-p2 (AID 348; in the data active = potency below about 10 µM; note: potency is the fitted concentration of half-maximal effect). The following applies: purified GBA, blue fluorogenic substrate, 40 min. The method in brief:
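Compounds titrated from 0.6 nM upwards against 0.2 nM enzyme in pH 5.9 citric acid/KH2PO4, taurocholate, tween-20; blue fluorogenic substrate 80 uM, 40 min room temperature, stopped and read Ex 365/Em 440 for AC50.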

Assay [2] in a line: NFAT Signaling Pathway (AID 444).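 Note: carbachol stimulus at about its EC50 of 1 µM final; % is set by controls: 0 for no effect and ±100 for the full control effect.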 The following applies: Jurkat NFAT-bla M1, carbachol, beta-lactamase ratio, 5 h; at 7.69 µM (top of the series) unless noted. The method in brief:
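Jurkat cells carrying an NFAT-driven β-lactamase reporter and co-transfected muscarinic M1 receptor were treated with compound plus carbachol (1 uM final, an EC50 level) for 5 h at 37 °C. CCF4 loading followed for 1 h at RT; 460/530 nm ratio gave %activity.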

The target in assay [3] is Glucocorticoid receptor (Homo sapiens) (UniProt P04150). The experiment in a line: GR-GFP Redistribution (AID 450;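 active = compounds whose dose series gives a full or clear partial fitted curve of increased nuclear translocation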; note: potency is the fitted concentration of half-maximal effect). The following applies: U2OS GR-GFP nuclear translocation, laser cytometry, 2 h.
For assay [4] the target is unchanged. The experiment in a line: GR-EFC Redistribution (AID 451; calls by dose curve; note: potency is the fitted concentration of half-maximal effect). The following applies: CHO-K1 GR-EFC translocation, beta-gal luminescence, 2 h. The method in brief:
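CHO-K1 cells stably expressing nuclear-localized β-gal enzyme acceptor and GR fused C-terminally to the enzyme donor fragment; ligand-driven nuclear translocation restores β-gal by complementation. Compounds titrated up to 46 uM final, 2 h at 37 °C; luminescence read.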

Assay [5] addresses Mitogen-activated protein kinase 10 (Mus musculus) (UniProt Q61831). The experiment in a line: JNK3 AlphaScreen Assay (AID 530).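 Note: kinase came from lysate of stimulated human HepG2 cells; signal reports phosphorylation of biotinylated GST-cJun 1-79 at Ser73 with 10 µM ATP; % is set by controls: 0 for no effect and ±100 for the full control effect.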 Particulars: JNK3 lysate, c-Jun phosphorylation; series mostly up to 11.4 µM. The method in brief: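 Inhibitors reduce antibody binding to phosphorylated biotin-cJun, lowering AlphaScreen luminescence. Lysates from HepG2 cells pre-activated by IL-1beta plus TNF-alpha supplied JNK3; compounds were titrated.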
For orientation: In Alpha technology, singlet oxygen from a donor bead excites a nearby acceptor bead.

Assay [6] addresses 3',5'-cyclic-AMP phosphodiesterase 4B (Homo sapiens) (UniProt Q07343). Kind of assay: qHTS Assay for Inhibitors of PDE-IV (AID 607; active = well fitted activation curve with a large enough effect in the main read-out, with a control signal flat, not every such curve was filed as active; note: % of control where 0% means no effect). The following applies: HEK293 ACTOne CNG channel cells, membrane potential fluorescence; series mostly up to 22.9 µM. The method in brief: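 Cell-based read-out of cAMP via a modified cyclic nucleotide-gated channel and membrane potential dye (535/590 nm) in HEK293 cells expressing PDE4 endogenously. Compounds tested up to 22.9 uM final; 100 uM RO 20-1724 reference.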
On the technique in general: qHTS replaces the single test concentration by a dilution series.

Assay [7] can be described thus: Stat Signaling Pathway (AID 446).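 Note: ME-180 cervical cancer cells given 40 pM IL-6 alongside compound; SIE-controlled beta-lactamase reporter measured as 460/530 nm FRET emission ratio; % is set by controls: 0 for no effect and ±100 for the full control effect.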 The following applies: ME-180 SIE beta-lactamase reporter, IL-6 stimulated, 5 h; at 7.69 µM (top of the series) unless noted. The method in brief:
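Reporter line: ME-180 cervical carcinoma, SIE-beta-lactamase. Treatment: compound with 40 pM IL-6, 5 hrs, 37 C, in low-serum OPTI-MEM with 10 mM HEPES pH 7.3. Detection: 460/530 nm fluorescence.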

Assay [8] is described as follows: qHTS Assay for Identification of Small Molecule Agonists for Hypoxia Response Element Signaling Pathway (AID 914; active = well fitted activation curve with a large enough effect in the signal ratio, with a control signal flat, not every such curve was filed as active; the % refers to the signal ratio; note: potency is the fitted concentration of half-maximal effect; for activation: % of control where 0% means no effect). The following applies: ME-180 (cervical carcinoma) HRE-bla reporter, beta-lactamase ratio, CoCl2, 17 h; activation: active compounds read high. The method in brief:
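A beta-lactamase reporter under hypoxia response element control in ME-180 cells served as the system. Compound titrations plus EC50 CoCl2 ran 17 h at 37 degrees Celsius; AC50 values were fitted from %Activity.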

Assay [9] addresses Cytochrome P450 1A2 (Homo sapiens) (UniProt P05177). Kind of assay: p450-cyp1a2 (AID 410; calls by dose curve; note: potency is the fitted concentration of half-maximal effect). The following applies: recombinant CYP1A2, luciferin-ME demethylation, luminescence; series mostly up to 11.4 µM. The method in brief: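 20nM CYP1A2 with 100uM Luciferin-ME (at Km) in 100mM KPO4; compound preincubated 10 min, NADPH regeneration added, 60 min at room temperature. Luciferin quantified by luminescence after detection reagent; normalized to 57 uM furafylline.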

Assay [10] deals with Cytochrome P450 2C9 (Homo sapiens) (UniProt P11712). Kind of assay: qHTS Assay for Inhibitors and Substrates of Cytochrome P450 2C9 (AID 883; active = well fitted curve in the direction sought with a large enough effect; an effect the other way counts as inactive or inconclusive; note: potency is the fitted concentration of half-maximal effect; nearly all actives have a fitted effect of over 60% in size). The following applies: recombinant CYP2C9, luciferin-H luminescence, 60 min; series mostly up to 11.4 µM. The method in brief:
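CYP2C9 deoxyluciferin hydroxylation, 37C, 60 min with NADPH regeneration; 10nM enzyme, 100uM Luciferin-H (KM). Glo detection reagent stopped reaction; luminescence normalized to sulphaphenazole (57uM) full inhibition.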

Assay [11] deals with Cytochrome P450 2D6 (Homo sapiens) (UniProt P10635). The experiment in a line: qHTS Assay for Inhibitors and Substrates of Cytochrome P450 2D6 (AID 891; active = well fitted curve in the direction sought with a large enough effect; an effect the other way counts as inactive or inconclusive; note: potency is the fitted concentration of half-maximal effect; nearly all actives have a fitted effect of over 60% in size). The following applies: recombinant CYP2D6, luciferin-ME EGE luminescence; series mostly up to 11.4 µM. The method in brief: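 Human CYP2D6 (5 nM) with 30 uM Luciferin-ME EGE (at Km) in 100 mM KPO4, compound preincubated 10 min, then NADPH regeneration system for 60 min at room temperature. Luciferin read by luminescence; normalized to 1.43 uM quinidine.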

The target in assay [12] is Cytochrome P450 2C19 (Homo sapiens) (UniProt P33261). Kind of assay: qHTS Assay for Inhibitors and Substrates of Cytochrome P450 2C19 (AID 899; active = well fitted curve in the direction sought with a large enough effect; an effect the other way counts as inactive or inconclusive; note: nearly all actives have a fitted effect of over 60% in size; note: potency is the fitted concentration of half-maximal effect; for activity, negative = inhibition: % is set by controls: 0 for no effect and ±100 for the full control effect). The following applies: recombinant CYP2C19, luciferin-H EGE luminescence; series mostly up to 11.4 µM. The method in brief:
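In 50mM KPO4, the reaction held 5nM enzyme and KM-level (10uM) Luciferin-H EGE; it ran 60 min at 37C after NADPH regeneration and a 10 min compound preincubation. Luminescence values were scaled to 57uM ketoconazole as complete inhibition.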

Assay [13] addresses Guanine nucleotide-binding protein G(i) subunit alpha-1 (Homo sapiens) (UniProt P63096). Kind of assay: qHTS Assay for Inhibitors of RGS12 GoLoco Motif Activity (Green Fluorophore) (AID 879; active = well fitted curve in the direction sought with a large enough effect; an effect the other way counts as inactive or inconclusive;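 note: 0% = labeled peptide with Gαi1 and full inhibition = labeled peptide alone without protein; negative values mean loss of peptide binding seen as reduced polarization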). Particulars: Galphai1/FITC-RGS12 GoLoco peptide, fluorescence polarization; series mostly up to 57.1 µM. The method in brief:
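Fluorescence polarization assay: 50 nM Gαi1 with 10 nM FITC-labeled RGS12 GoLoco peptide in 10 mM Tris pH 7.5, 150 mM NaCl, 0.1 mM GDP, 0.05% NP40, 10 min at room temperature with compound.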

The target in assay [14] is Pyruvate kinase PKM (Homo sapiens) (UniProt P14618). Kind of assay: qHTS Assay for Activators of Human Muscle Pyruvate Kinase (AID 954; active = well fitted curve in the direction sought with a large enough effect, not every such curve was filed as active;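 note: 0% = uninhibited enzyme and -100% = no enzyme or full thiadiazolimine inhibition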). Particulars: purified human muscle pyruvate kinase, luciferase-coupled luminescence, 1 h; series mostly up to 57.5 µM. The method in brief: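 Human PKM2 activity is measured as ATP generation, detected by luciferase-coupled luminescence. The enzyme (0.1 nM) acts on 0.5 mM PEP and 0.1 mM ADP for 1 h at ambient temperature; data are normalized to uninhibited and full-inhibition wells.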

Assay [15] has as its target Alpha-galactosidase A (Homo sapiens) (UniProt P06280). Kind of assay: Counterscreen for Glucocerebrosidase Inhibitors: qHTS Assay for Human alpha-Galactosidase at pH 4.5 (AID 992; active = well fitted curve in the direction sought with a large enough effect; an effect the other way counts as inactive or inconclusive; note: 0% is about no effect). Particulars: purified enzyme, fluorogenic substrate; series mostly up to 76.9 µM. The method in brief: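 Quantitative HTS: compounds tested from 0.7 nM up to 77 uM against 2 nM enzyme with 80 uM 4-MU alpha-D-galactopyranoside. The 20 min room-temperature reaction is stopped with 1M NaOH/1M glycine, pH 10.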

In assay [16] the target is Cytochrome P450 3A4 (Homo sapiens) (UniProt P08684). The experiment in a line: qHTS Assay for Activators of Cytochrome P450 3A4 (AID 885; active = well fitted curve in the direction sought with a large enough effect; an effect the other way counts as inactive or inconclusive; note: nearly all actives have a fitted effect of over 65% in size). Particulars: recombinant CYP3A4, Luciferin-PPXE luminescence, 60 min; series mostly up to 11.4 µM. The method in brief: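 Signal was normalized against complete inhibition by 57 uM ketoconazole. The reaction used 20nM CYP3A4 with 25uM Luciferin-PPXE, 10-min compound preincubation and a 60-min NADPH-supported step at RT.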

Chain of 3',5'-cyclic-AMP phosphodiesterase 4B (Homo sapiens) (Q07343 whole entry, looked up): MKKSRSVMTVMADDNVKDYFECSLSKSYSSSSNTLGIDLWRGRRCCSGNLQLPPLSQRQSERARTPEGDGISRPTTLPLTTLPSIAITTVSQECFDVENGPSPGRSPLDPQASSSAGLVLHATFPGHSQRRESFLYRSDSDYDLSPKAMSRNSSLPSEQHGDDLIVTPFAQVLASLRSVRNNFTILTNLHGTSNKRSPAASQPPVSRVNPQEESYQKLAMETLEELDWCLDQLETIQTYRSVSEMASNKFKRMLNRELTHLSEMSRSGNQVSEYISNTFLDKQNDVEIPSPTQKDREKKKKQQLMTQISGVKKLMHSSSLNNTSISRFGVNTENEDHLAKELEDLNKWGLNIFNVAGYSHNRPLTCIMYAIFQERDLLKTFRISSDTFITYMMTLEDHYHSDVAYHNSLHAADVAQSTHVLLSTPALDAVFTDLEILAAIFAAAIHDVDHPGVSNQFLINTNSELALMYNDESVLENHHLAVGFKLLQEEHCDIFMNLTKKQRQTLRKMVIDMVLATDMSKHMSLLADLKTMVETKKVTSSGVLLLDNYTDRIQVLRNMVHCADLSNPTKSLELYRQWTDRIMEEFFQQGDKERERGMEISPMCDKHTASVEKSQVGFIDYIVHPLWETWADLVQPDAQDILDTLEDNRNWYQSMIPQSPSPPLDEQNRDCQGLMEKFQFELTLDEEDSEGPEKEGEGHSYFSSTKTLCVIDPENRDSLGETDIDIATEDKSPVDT
Chain of Lysosomal acid glucosylceramidase (Homo sapiens) (P04062 whole entry, looked up): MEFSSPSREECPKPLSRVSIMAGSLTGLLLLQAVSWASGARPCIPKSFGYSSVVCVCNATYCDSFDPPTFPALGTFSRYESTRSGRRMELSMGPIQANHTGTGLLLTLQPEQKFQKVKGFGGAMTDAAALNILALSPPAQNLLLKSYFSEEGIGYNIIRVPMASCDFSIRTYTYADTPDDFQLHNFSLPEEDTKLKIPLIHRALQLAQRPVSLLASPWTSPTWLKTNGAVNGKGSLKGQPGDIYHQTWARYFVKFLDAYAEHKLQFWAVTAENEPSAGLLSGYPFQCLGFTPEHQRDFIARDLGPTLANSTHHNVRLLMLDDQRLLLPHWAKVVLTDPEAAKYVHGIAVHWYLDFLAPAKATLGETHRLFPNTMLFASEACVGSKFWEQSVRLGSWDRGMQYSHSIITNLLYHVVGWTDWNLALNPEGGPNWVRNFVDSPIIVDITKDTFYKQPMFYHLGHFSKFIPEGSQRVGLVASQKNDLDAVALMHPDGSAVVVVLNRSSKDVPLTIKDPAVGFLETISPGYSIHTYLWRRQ
Chain of Cytochrome P450 1A2 (Homo sapiens) (P05177 whole entry, looked up): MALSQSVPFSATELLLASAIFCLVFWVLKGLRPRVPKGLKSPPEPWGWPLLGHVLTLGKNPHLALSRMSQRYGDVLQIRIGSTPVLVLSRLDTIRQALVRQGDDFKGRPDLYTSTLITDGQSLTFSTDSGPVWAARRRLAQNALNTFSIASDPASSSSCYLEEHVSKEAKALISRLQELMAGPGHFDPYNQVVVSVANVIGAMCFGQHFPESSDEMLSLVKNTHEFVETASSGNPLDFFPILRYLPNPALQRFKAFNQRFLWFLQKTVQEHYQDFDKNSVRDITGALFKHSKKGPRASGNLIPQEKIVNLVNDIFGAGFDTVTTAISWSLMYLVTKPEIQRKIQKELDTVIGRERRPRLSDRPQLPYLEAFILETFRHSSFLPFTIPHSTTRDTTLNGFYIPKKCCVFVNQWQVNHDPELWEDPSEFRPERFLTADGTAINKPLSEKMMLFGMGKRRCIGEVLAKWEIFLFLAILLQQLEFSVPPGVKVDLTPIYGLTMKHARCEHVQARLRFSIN
Chain of Glucocorticoid receptor (Homo sapiens) (P04150 whole entry, looked up): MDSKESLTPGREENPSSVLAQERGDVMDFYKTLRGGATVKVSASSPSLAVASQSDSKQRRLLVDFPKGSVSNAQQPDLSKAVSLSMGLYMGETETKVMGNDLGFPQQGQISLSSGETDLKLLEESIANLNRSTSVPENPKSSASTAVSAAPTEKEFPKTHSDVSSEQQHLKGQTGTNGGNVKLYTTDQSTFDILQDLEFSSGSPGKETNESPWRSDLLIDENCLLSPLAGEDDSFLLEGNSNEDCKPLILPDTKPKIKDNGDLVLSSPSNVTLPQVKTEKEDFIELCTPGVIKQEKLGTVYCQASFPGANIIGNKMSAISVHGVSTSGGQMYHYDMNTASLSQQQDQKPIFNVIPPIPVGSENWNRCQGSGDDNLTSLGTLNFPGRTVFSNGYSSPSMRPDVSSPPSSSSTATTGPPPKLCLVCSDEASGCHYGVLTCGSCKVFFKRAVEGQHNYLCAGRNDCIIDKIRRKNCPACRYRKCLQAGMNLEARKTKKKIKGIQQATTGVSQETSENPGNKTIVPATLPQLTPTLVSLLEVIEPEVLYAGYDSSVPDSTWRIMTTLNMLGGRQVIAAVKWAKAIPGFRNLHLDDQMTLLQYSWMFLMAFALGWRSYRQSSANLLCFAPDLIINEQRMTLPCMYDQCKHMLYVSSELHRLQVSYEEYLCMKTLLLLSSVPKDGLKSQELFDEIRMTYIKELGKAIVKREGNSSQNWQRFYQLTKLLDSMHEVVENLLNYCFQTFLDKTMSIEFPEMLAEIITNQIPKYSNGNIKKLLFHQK
Chain of Cytochrome P450 2C9 (Homo sapiens) (P11712 whole entry, looked up): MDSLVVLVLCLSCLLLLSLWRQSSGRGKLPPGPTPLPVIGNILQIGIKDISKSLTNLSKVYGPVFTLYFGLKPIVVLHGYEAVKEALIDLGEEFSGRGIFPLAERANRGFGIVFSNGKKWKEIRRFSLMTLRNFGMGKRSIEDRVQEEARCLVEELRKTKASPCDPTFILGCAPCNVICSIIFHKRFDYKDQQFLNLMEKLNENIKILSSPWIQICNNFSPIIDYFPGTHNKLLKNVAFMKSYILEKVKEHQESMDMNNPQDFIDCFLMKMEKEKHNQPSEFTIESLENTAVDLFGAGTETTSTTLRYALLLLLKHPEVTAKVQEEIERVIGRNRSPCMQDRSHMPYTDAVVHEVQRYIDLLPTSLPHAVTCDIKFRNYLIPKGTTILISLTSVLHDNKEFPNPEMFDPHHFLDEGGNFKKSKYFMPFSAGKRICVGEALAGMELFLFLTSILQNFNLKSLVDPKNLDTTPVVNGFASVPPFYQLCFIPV
Chain of Guanine nucleotide-binding protein G(i) subunit alpha-1 (Homo sapiens) (P63096 whole entry, looked up): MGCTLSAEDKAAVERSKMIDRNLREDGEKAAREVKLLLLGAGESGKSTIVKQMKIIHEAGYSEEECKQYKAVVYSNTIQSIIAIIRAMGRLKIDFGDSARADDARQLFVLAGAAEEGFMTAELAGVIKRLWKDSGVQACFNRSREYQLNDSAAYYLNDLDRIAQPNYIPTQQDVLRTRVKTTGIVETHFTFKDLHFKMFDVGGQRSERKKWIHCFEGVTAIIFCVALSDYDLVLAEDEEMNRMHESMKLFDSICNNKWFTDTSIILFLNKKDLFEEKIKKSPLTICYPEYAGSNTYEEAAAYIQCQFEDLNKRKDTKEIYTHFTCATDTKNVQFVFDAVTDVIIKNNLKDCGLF
Chain of Cytochrome P450 2C19 (Homo sapiens) (P33261 whole entry, looked up): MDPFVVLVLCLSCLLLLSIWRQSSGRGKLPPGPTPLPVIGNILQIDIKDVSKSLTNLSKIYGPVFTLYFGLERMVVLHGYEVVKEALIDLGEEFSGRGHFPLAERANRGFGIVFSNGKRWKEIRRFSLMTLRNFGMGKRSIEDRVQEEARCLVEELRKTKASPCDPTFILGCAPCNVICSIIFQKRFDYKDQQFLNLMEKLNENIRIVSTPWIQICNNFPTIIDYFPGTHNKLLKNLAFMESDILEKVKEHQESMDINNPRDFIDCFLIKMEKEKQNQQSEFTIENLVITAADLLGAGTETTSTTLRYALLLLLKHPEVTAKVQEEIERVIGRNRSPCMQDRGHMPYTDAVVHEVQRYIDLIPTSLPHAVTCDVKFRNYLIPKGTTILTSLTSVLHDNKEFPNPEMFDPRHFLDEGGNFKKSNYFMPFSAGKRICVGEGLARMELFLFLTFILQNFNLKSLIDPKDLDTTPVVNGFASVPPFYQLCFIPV
Chain of Pyruvate kinase PKM (Homo sapiens) (P14618 whole entry, looked up): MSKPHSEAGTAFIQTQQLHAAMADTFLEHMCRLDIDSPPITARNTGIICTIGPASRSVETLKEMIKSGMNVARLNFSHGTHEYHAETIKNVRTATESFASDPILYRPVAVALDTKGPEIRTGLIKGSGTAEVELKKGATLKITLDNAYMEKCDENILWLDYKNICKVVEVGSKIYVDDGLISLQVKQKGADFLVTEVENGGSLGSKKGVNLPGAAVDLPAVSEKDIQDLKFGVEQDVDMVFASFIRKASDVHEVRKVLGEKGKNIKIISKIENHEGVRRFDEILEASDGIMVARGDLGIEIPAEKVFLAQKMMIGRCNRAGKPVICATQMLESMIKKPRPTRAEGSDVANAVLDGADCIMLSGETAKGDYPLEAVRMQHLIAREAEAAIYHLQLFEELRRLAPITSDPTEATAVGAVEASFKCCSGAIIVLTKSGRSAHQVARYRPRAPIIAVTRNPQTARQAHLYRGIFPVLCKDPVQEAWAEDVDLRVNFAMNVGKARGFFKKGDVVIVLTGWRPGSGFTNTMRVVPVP
Chain of Alpha-galactosidase A (Homo sapiens) (P06280 whole entry, looked up): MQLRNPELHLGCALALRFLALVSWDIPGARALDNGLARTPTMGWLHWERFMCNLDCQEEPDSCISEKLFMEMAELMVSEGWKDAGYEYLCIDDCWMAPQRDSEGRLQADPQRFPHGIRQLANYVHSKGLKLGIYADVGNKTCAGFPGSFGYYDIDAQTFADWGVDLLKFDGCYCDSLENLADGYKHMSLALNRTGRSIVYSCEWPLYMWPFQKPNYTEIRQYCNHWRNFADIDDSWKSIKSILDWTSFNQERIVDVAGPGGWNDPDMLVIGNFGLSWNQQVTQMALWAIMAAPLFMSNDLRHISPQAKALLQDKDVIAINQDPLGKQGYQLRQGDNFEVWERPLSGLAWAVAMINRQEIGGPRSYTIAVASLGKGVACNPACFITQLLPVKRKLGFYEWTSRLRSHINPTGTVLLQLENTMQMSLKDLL

On to `Cc1c(O)c(Br)c(C)c(O)c1Br` (tested in a mixture with another compound), for which the results for the Potency in assay [1], in [3] and in assay [4] were more than 11.4 µM, more than 46 µM and more than 9.22 µM, respectively. Besides, the activity change, negative = inhibition in assay [2] was -77.8% (active). The Potency entry in assay [5] and in assay [6] was “inactive” in each case.

`NS(=O)(=O)c1ccc(NC(=O)Nc2ccccc2F)cc1`: the Potency in [1] was more than 11.4 µM; in assay [3], more than 46 µM; in [4], more than 9.22 µM. Moreover, the activity change, negative = inhibition in assay [2] was 20.2%. In addition, in assay [7], the activity, negative = inhibition was 2.14%. For the same compound, the Potency result in assay [5] and in [6] was “inactive” in each case. Besides, the activation in [8] is 3.83%.

As for `C=C(C)COc1ccc2c(c1)CCC1C2CC[C@]2(C)C(=O)/C(=N/O)CC12` (stereo partly specified), the Potency in [1] is more than 11.4 µM; in [3] it was more than 46 µM; in assay [4], more than 9.22 µM. Moreover, the Potency result in [9], in assay [5] and in assay [6] was “inactive” each time.

As for `O=C1C(Cl)=C(Nc2ccc(S(=O)(=O)Nc3ccccn3)cc2)C(=O)c2ccccc21`, the Potency in [1] is more than 11.4 µM; in assay [9] it was 3.16 µM (active); in assay [3], more than 46 µM; in assay [4] it was more than 9.22 µM; in [10] it was 2 µM (active); in [11], 3.16 µM (active). Further, in assay [12], the Potency was 794 nM (active). Further, the Potency entry in [5] and in assay [6] was “inactive” each time.

Turning to `CC[C@H]1C(=O)OC[C@H]1Cc1cncn1C`, in assay [1], the Potency was more than 11.4 µM. Further, the Potency entry in assay [9], in [5], in [6] and in [12] was “inactive” throughout. In addition, the compound was classed as inactive in assay [13], in assay [14] and in assay [15].

As to `OCCN[C@@H]1c2cc(Cl)ccc2-c2c(Cl)cc(Cl)cc21`, the Potency in [1] was more than 11.4 µM; in assay [3] it was more than 46 µM; in assay [4], more than 9.22 µM. Also, the activity change, negative = inhibition in assay [2] was -8.6%. Also, the activity, negative = inhibition in assay [7] was 4.1%. Also, the Potency entry in assay [5] and in [6] was “inactive” each time.

With `C[C@@H](C(=O)O)/C(=C/c1ccc2c(c1)OCO2)C(=O)O`, the Potency in [1] was more than 11.4 µM; in assay [3], more than 46 µM; in assay [4], more than 9.22 µM; in [10], 2.51 µM (active). Further, in assay [2], the activity change, negative = inhibition was 1.64%. The activity, negative = inhibition in assay [7] was -5.22%. The Potency result in assay [5], in assay [6] and in [16] was “inactive” in each case.

Take `Cc1cccc(Cl)c1NC[C@H](O)CN1CCN(C)CC1`: the results for the Potency in [1], in [3] and in assay [4] were more than 11.4 µM, more than 46 µM and more than 9.22 µM, respectively. In assay [2], the activity change, negative = inhibition was -10.1%. For the same compound, the activity, negative = inhibition in [7] was 6.35%. Further, the Potency entry in [5] and in assay [6] was “inactive” in each case.

`O=c1c(-c2cc(F)cc(F)c2)nc2cnc(N3CCNCC3)nc2n1CCc1ccccc1`: the Potency in assay [1] is more than 11.4 µM; in [9] it was 20 µM (active); in assay [3], more than 9.22 µM; in assay [4], more than 46 µM; in assay [8] it was 3.16 µM (active). Also, in assay [6], the Potency result is “inactive”.
